{
  "source": "PubChem BioAssay (NCATS)",
  "note": "Records with an inconclusive call do not appear. Entries that show only a call come without a potency. Calls of active or inactive are those of the source. Calls follow the shape of the dose curve; as a rule, active = well fitted inhibition curve with a large enough effect; inconclusive = small, poorly fitted or top-dose-only effect; inactive = flat fitted curve, though single readings scatter.",
  "data": [
    {"tested_on": "Zika virus NS2B-NS3 protease", "assay": "Primary screen GU AMC qHTS for Zika virus inhibitors (AID 1347154); also: nearly all actives have a fitted effect of over 70% in size", "details": "Zika NS2B-NS3 unlinked protease, AMC fluorogenic substrate; series mostly up to 54.1 µM", "method_in_brief": "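Unlinked Zika NS2B hydrophilic domain/NS3 protease domain noncovalent complex (25 nM final) in 10 mM Tris-HCl pH 8.0, 0.01% Tween 20, with AMC peptide substrate. Fluorescence (ex 340, em 450 nm) change over 15 min, room temperature; percent inhibition fitted to 4-parameter Hill equation.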", "values": [
      {"compound": "COc1ccc(S(=O)(=O)Nc2nnc(CC(C)C)s2)cc1", "Potency": "inactive"},
      {"compound": "CC(=O)O[C@@]12CO[C@@H]1C[C@H](O)[C@@]1(C)C(=O)[C@H](O)C3=C(C)[C@@H](OC(=O)[C@H](O)[C@@H](NC(=O)OC(C)(C)C)c4ccccc4)C[C@@](O)([C@@H](OC(=O)c4ccccc4)[C@H]21)C3(C)C", "Potency": "inactive"},
      {"compound": "CCCc1c(OCCCCc2nn[nH]n2)ccc(C(C)=O)c1O", "Potency": "inactive"},
      {"compound": "CC(C)(C)C(=O)NCCCC(=O)O", "Potency": "inactive"},
      {"compound": "CCCOC(=O)c1ccccc1", "Potency": "inactive"},
      {"compound": "Nc1ccc(S(=O)(=O)Nc2ccc(Cl)nn2)cc1", "Potency": "inactive"},
      {"compound": "NC(=O)N/N=C/c1ccc([N+](=O)[O-])o1", "Potency": "inactive"},
      {"compound": "NC(=O)c1ncn([C@@H]2O[C@H](CO)[C@@H](O)[C@H]2O)c1N", "Potency": "inactive"},
      {"compound": "CCCCCCCCCCCCCCCCCCOCC(O)CO", "note": "(stereo not given)", "Potency": "inactive"},
      {"compound": "c1ccc2c(CC3=NCCN3)cccc2c1", "Potency": "inactive"},
      {"compound": "CO/N=C(\\C(=O)N[C@@H]1C(=O)N2C(C(=O)O)=C(CSc3nc(=O)c(O)nn3C)CS[C@H]12)c1csc(N)n1", "Potency": "inactive"},
      {"compound": "OC[C@H]1O[C@@H](O[C@@H]2[C@@H](CO)O[C@](O)(CO)[C@H]2O)[C@H](O)[C@@H](O)[C@H]1O", "Potency": "inactive"},
      {"compound": "O=C(O)c1ccccc1-c1ccc(C(F)(F)F)cc1", "Potency": "inactive"},
      {"compound": "NCCNCCNCCNCCN", "activity change, negative = inhibition": "-0.671% [at 6.83 µM] (inactive)"},
      {"compound": "Cn1cc[nH]c1=S", "Potency": "inactive"},
      {"compound": "O=C1NS(=O)(=O)c2ccccc21", "Potency": "inactive"},
      {"compound": "C[C@@H]1CCN(C(=O)[C@H](CCCN=C(N)N)NS(=O)(=O)c2cccc3c2NC[C@H](C)C3)[C@@H](C(=O)O)C1", "Potency": "inactive"},
      {"compound": "N[C@@H](CSSC[C@H](N)C(=O)O)C(=O)O", "activity change, negative = inhibition": "4.84% [at 0.59 µM] (inactive)"},
      {"compound": "CC12CCC(CC1)C(C)(C)O2", "Potency": "inactive"},
      {"compound": "O=C(O)[C@@H]1CSCN1", "Potency": "inactive"},
      {"compound": "Nc1ccc(S(=O)(=O)NC(=O)c2ccccc2)cc1", "Potency": "inactive"},
      {"compound": "Cc1cc(CC(=O)O)n(C)c1C(=O)c1ccc(Cl)cc1", "Potency": "inactive"},
      {"compound": "O=c1[nH]c(=O)c2[nH]c(=O)[nH]c2[nH]1", "activity change, negative = inhibition": "-2.36% [at 6.83 µM] (inactive)"},
      {"compound": "CCCCCCCCCCCCCCCC(=O)NCCO", "Potency": "inactive"},
      {"compound": "CC(=O)CCC(=O)O", "Potency": "inactive"},
      {"compound": "[O-][n+]1cccc(CO)c1", "Potency": "inactive"},
      {"compound": "Oc1cn2c(n1)Nc1ccc(Cl)c(Cl)c1C2", "Potency": "inactive"},
      {"compound": "Cc1c(Cl)cccc1Nc1ccccc1C(=O)O", "Potency": "inactive"},
      {"compound": "NS(=O)(=O)c1cc2c(cc1Cl)NC(CSCc1ccccc1)=NS2(=O)=O", "Potency": "inactive"},
      {"compound": "O=C(O)Cc1sc(-c2ccccc2)nc1-c1ccc(Cl)cc1", "Potency": "inactive"},
      {"compound": "C/C(=C(\\CCOP(=O)(O)O)SC(=O)c1ccccc1)N(C=O)Cc1cnc(C)nc1N", "activity change, negative = inhibition": "0.0847% [at 4.99 µM] (inactive)"},
      {"compound": "O=S(=O)(O)c1cc(I)c(O)c2ncccc12", "Potency": "inactive"},
      {"compound": "CCCCC(CC)COC(=O)c1ccccc1O", "note": "(stereo not given)", "Potency": "inactive"},
      {"compound": "Cc1cccc(C)c1NC(=O)CN(CC(=O)O)CC(=O)O", "Potency": "inactive"},
      {"compound": "Cc1ccc(C(C)C)cc2c(C)ccc1-2", "Potency": "inactive"},
      {"compound": "CCCCN(CCCC)CCCOC(=O)c1ccc(N)cc1", "Potency": "inactive"},
      {"compound": "CCOC(=O)[C@H](CCc1ccccc1)N[C@@H](C)C(=O)N1C(=O)N(C)C[C@H]1C(=O)O", "Potency": "inactive"},
      {"compound": "NC(=O)NC(=O)Cc1ccccc1", "Potency": "inactive"},
      {"compound": "CC1(C)CO[C@@H](CC(=O)O)CN1", "Potency": "inactive"},
      {"compound": "Oc1cccc(O)c1", "Potency": "inactive"}
    ]}
  ]
}
